Sampled rows, rich in hits. Any-hit rate of the full collection: about 5.7%.
KB-V1 MDR tox: KB-V1 MDR subline cytotoxicity; KB-V1 MDR cells viability, CellTiter-Glo, 72 h; Potency, µM (top dose mostly 46.1 µM), actives largely listed as cytotoxic; 400,000 tested, 3.4% active; AID 1347076; also: nearly all actives have a fitted effect of over 60% in size
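Cytotoxicity toward P-gp-expressing KB-V1 cells was determined as loss of CellTiter-Glo luminescence after 72 h at 37 degrees C. Compounds were tested in quantitative HTS format across a concentration range, with curves fitted to normalized data.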
HT1080NT lethal: kills 2HG-producing HT-1080-NT fibrosarcoma cells. 360,000 tested, 1.6% active. Potency, µM (top dose mostly 46.1 µM), inactives show at the top dose activity, negative = less viability, most hits filed as cytotoxic. HT-1080-NT fibrosarcoma viability, CellTiter-Glo ATP luminescence, 48 h;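 also: NT is the 2HG producing partner of a matched IDH1 knockdown line; 0% = DMSO-treated cells and -100% = media-only wells without cells; nearly all actives have a fitted effect of over 55% in size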
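Toxicity toward the 2HG-producing NT line was scored as %Activity, normalised to DMSO and no-cell wells, from CellTiter-Glo luminescence after 48 hours' treatment.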
KB-3-1 tox: kills parental KB-3-1 adenocarcinoma cells; KB-3-1 viability, CellTiter-Glo ATP luminescence, 72 h; Potency, µM (series often up to 46.1 µM), hits mostly cytotoxic; 400,000 tested, 1.4% active; also: nearly all actives have a fitted effect of over 60% in size
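Viability of parental KB-3-1 cells, measured by CellTiter-Glo luminescence, followed a 72 h incubation at 37 °C with pinned compounds in phenol-red-free DMEM containing 10% FBS.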
HT1080 IDH1KD tx: toxicity to HT-1080 IDH1 knockdown cells (counter line); HT-1080 IDH1 knockdown viability, ATP luminescence, 48 h; AID 686971; 360,000 tested, 2% active; Potency, µM (titrated, usually from 46.1 µM), for inactives: at the top dose activity, negative = toxicity, usual class: cytotoxic;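 also: 0% = DMSO wells and -100% = cell-free medium wells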
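Assay cells: HT-1080 with IDH1 knockdown, 750 per well, RPMI/5% FBS. Exposure: 48 h at 37 °C following 2 h pre-incubation. Read: CellTiter-Glo luminescence; fitted concentration-response, curve class assigned.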
Starred values were filed as active, the others as inactive; i = inactive; ? = inconclusive; / = not tested or not shown; ! = not confirmed by another sample; [ ] = remark or other dose. Calls follow the shape of the dose curve; as a rule, active = well fitted curve in the direction sought with a large enough effect; inconclusive = small, poorly fitted or top-dose-only effect, or another doubt; inactive = no such curve, though single readings can be large; an effect the other way counts as inactive or inconclusive. Unless noted, % is scaled to controls: 0 for no effect and ±100 for the full control effect; potency is read from the fitted curve at half-maximal effect.

SMILES	KB-V1 MDR tox	HT1080NT lethal	KB-3-1 tox	HT1080 IDH1KD tx
CC(C)(C)n1nnnc1C(c1ccnc2ccccc12)N1CCC2(CC1)C(=O)NCN2c1ccccc1 (stereo not given)	i	-1%	i	5%
O=C(Nc1ccc2c(c1)OCCO2)c1cccn(Cc2cccc([N+](=O)[O-])c2)c1=O	i	/	i	/
CCC1(O)C(=O)OCc2c1cc1n(c2=O)Cc2cc3c(N)cccc3nc2-1 (stereo not given)	1.5µM*	1.6µM*	0.21µM*	0.65µM*
C[C@]12CCC3C(CC[C@H]4C[C@H](O)CC[C@]34C)C1CCC2=O (stereo not given in full)	i	-2%	i	4%
CCOC(=O)[C@]12Cc3cc(Cl)ccc3[C@H]1N(C(C)C)C(=O)c1ccccc12	5.2µM*	4.6µM*	2.6µM*	3.3µM*
C[C@]12CCC3C(CC[C@H]4C[C@H](O)CC[C@]34C)C1[C@@H](O)C[C@@H]2O (stereo not given in full)	i	4%	i	11%
c1ccc2c(CNC3CCCCCC3)c[nH]c2c1	?	?	?	20µM*
Cn1c(CN2CCCCC2)nc2cc(NC(=O)c3cccc(Br)c3)ccc21	?	?	18µM*!	?
S=P(NCCNP(=S)(N1CC1)N1CC1)(N1CC1)N1CC1	i	-6%	i	-3%
Cc1cccc(/C(N)=N/OC(=O)N2CCOCC2)c1	?	?	i	11µM*
O=c1[nH]cnc2nc(-c3ccc(N(CCCl)CCCl)cc3)[nH]c12	?	?	?	0.65µM*
CCCCc1nn2c(=O)cc(COC(=O)Cc3ccccc3)nc2s1	?	/	i	/
Cc1cc(OCC(=O)OC(C)(C)C)c2c3c(c(=O)oc2c1)CCC3	i	-1%	i	-3%
CCCCCn1c(=O)c(C(=O)Nc2cccc(C)n2)c(O)c2ccccc21	?	26%	i	11%
Cc1cccc(C)c1-n1nnnc1C(c1ccccc1OC(F)(F)F)N1CCC(n2c(=O)[nH]c3ccccc32)CC1 (stereo not given)	i	17%	23µM*	-1%
O=C(NCCCN1CCCC1)c1ccc2c(c1)N(Cc1cccc(Cl)c1)C(=O)c1ccccc1S2=O (stereo not given)	i	16µM*	i	?
C[C@H](CO)N1C[C@H](C)[C@H](CN(C)C(=O)Oc2ccccc2)OCc2cnnn2CCCC1=O	?	7%	i	7%
COc1ccc2c(c1)/C(=C/c1cnc[nH]1)C(=O)N2	10µM*	?	?	15µM*!
CCOC(=O)C1=C(Cc2ccc(Cl)cc2)C(=O)c2ccccc2C1=O	?	11µM*	i	10µM*
Cc1ccc(NP(=O)(Oc2ccccc2F)Oc2ccccc2F)cc1	?	?	i	?
COP(=O)(OC)C(Nc1ccccn1)c1ccccc1 (stereo not given)	i	7%	i	14%
COc1ccc(/C=C/c2nc3ccccc3c(=O)n2-c2ccc(C)cc2)cc1O	i	/	i	/
Nc1nc(F)nc2c1ncn2[C@@H]1O[C@H](CO)[C@@H](O)[C@@H]1O	0.65µM*	?	0.65µM*	?
COC(=O)C1=C(c2ccc(OCc3ccccc3)cc2)C[C@@H]2CC[C@H]1N2C(=O)NCc1ccc(OC)c(OC)c1	i	-29%	?	-9%
CNc1cc(N2CCN(C)CC2)ccc1[N+](=O)[O-]	i	1%	i	15%
SMILES	KB-V1 MDR tox	HT1080NT lethal	KB-3-1 tox	HT1080 IDH1KD tx
CC1CC2C(C(O)CC3(C)C(O)CCC23)C2(C)CCC(=O)C=C12 (stereo not given)	6.5µM*	4%	12µM*	4%
O=C1NC(=S)NC(=O)C1=Cc1ccc(Br)s1	i	?	i	?
CC12CCC3C(CCC4(O)CC(O)CCC34C=O)C1(O)CCC2C1=CC(=O)OC1 (stereo not given)	?	1.6µM*	1.3µM*	1.5µM*
COc1ccc(Nc2nc(N3CCCC3)nc3ccccc23)c(OC)c1	?	?	i	11µM*
O=C(Nc1ccc(Cl)cc1)Nc1ccc(Cl)c(Cl)c1	21µM*!	?	?	?
COc1ccc(-c2csc(Nc3ccc(S(N)(=O)=O)cc3)n2)cc1	i	?	?	18µM*
COc1cccc(C2SCC(=O)Nc3c2c(C)nn3-c2ccc(C)c(Cl)c2)c1OC (stereo not given)	i	/	i	/
O=c1[nH]c(=O)n(Cc2ccc(F)cc2)c(O)c1C=NCCCO	i	9%	i	10%
Cc1ccc(-n2c(/C=C\c3ccc(F)c(F)c3)nc3ccccc3c2=O)c(C)c1	4.1µM*	/	2.9µM*	/
O=C1NC(=O)C(C2CCCCCC2)C(=O)N1	i	6%	i	5%
O=C(NCc1ccccc1)c1cccn(Cc2ccccc2)c1=O	i	-2%	i	0%
